Measurements from publication PMC4081100, “A DNA-binding-site landscape and regulatory network analysis for NAC transcription factors in Arabidopsis thaliana”.

What was measured:
Experiment in all cases: universal protein binding microarray (PBM); transcription factors of Arabidopsis thaliana; high values mean tight binding
Settings in all cases: protein: recombinant; tags: GST; chain copies: 2; dsDNA, one strand shown
[1] = target: T1, GST-ANAC092(1-176) (Arabidopsis thaliana, UniProt Q9FKA0 1-176)
T1 sequence: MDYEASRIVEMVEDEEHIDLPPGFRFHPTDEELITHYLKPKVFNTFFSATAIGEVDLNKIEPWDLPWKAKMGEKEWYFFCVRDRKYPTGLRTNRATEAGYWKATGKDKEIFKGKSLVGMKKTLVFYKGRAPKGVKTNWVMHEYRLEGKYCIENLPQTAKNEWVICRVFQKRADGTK
Summary of the method: (§1)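 GST-tagged NAC-domain, full-length or DNA-binding-domain proteins were induced in cells, with zinc acetate added for zinc-finger proteins. They were purified on glutathione–Sepharose 4B and quantified by A280 or anti-GST western blot. Each was applied at 200 to 500 nM final, in duplicate, to custom all-10-mer Agilent 4 × 180K arrays made double-stranded by primer extension, with gapped and ungapped 8-mers scored. Binding is the normalised enrichment score (E-score).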

[2] = target: T2, GST-ANAC019 NAC domain (Arabidopsis thaliana, UniProt Q9C932 14-162)
T2 sequence: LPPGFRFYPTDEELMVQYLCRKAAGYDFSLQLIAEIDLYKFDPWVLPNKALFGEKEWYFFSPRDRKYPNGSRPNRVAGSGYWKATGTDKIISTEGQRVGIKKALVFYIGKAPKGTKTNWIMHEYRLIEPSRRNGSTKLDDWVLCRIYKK
Summary of the method: as §1

[3] = target: T3, GST-ANAC055(1-171) (Arabidopsis thaliana, UniProt Q9LDY8 1-171)
T3 sequence: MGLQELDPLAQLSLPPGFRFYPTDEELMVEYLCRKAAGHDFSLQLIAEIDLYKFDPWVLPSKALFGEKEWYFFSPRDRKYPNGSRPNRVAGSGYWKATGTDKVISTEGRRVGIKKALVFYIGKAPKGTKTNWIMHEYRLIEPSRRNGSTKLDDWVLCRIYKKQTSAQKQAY
Summary of the method: as §1

[4] = target: T4, GST-ATAF1 NAC domain (Arabidopsis thaliana, UniProt Q39013 7-158)
T4 sequence: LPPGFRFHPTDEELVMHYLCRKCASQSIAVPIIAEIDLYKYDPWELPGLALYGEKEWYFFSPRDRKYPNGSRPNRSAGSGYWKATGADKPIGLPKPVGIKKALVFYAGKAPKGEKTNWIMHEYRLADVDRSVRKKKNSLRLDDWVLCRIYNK
Summary of the method: as §1

[5] = target: T5, GST-ANAC092(1-285) full length (Arabidopsis thaliana, UniProt Q9FKA0 1-285)
T5 sequence: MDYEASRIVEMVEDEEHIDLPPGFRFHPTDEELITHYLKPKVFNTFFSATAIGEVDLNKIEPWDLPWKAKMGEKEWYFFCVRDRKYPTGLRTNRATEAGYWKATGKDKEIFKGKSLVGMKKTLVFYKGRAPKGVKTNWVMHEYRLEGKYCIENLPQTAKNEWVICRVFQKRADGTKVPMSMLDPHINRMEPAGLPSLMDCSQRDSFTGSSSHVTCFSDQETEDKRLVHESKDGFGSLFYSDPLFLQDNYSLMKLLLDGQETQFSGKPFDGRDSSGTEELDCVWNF
Summary of the method: as §1

[6] = target: T6, GST-NAP(1-166) (Arabidopsis thaliana, UniProt O49255 1-166)
T6 sequence: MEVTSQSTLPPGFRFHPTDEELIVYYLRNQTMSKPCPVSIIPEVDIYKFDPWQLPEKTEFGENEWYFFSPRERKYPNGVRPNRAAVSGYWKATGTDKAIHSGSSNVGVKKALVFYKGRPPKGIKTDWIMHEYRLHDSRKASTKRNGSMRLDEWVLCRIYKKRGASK
Summary of the method: as §1

[7] = target: T7, GST-NST2(1-184) (Arabidopsis thaliana, UniProt Q9M274 1-184)
T7 sequence: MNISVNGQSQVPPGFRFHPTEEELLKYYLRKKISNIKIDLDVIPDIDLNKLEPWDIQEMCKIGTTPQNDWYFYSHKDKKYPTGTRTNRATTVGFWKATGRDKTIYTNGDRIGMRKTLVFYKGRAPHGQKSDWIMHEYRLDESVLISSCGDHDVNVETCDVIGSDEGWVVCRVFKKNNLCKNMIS
Summary of the method: as §1

[8] = target: T8, GST-NTL8 NAC domain (Arabidopsis thaliana, UniProt Q9XIN7 14-156)
T8 sequence: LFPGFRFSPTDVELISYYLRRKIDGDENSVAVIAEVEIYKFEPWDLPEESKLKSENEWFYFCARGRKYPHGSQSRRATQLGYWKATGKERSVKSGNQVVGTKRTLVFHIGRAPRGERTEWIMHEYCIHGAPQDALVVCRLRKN
Summary of the method: as §1

[9] = target: T9, GST-SND1(1-203) (Arabidopsis thaliana, UniProt Q9LPI7 1-203)
T9 sequence: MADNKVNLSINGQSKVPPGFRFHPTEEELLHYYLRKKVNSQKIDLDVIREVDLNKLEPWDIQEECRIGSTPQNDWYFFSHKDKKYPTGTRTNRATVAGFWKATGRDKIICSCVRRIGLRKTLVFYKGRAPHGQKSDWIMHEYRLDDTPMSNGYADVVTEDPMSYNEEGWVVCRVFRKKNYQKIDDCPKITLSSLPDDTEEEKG
Summary of the method: as §1

[10] = target: T10, GST-VND3 NAC domain (Arabidopsis thaliana, UniProt Q9FH59 12-162)
T10 sequence: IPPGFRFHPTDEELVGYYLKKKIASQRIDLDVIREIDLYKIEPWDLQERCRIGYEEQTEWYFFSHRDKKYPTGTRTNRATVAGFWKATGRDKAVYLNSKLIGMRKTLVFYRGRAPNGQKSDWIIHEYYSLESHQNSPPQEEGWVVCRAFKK
Summary of the method: as §1

[11] = target: T11, GST-VND7 NAC domain (Arabidopsis thaliana, UniProt Q9C8W9 9-158)
T11 sequence: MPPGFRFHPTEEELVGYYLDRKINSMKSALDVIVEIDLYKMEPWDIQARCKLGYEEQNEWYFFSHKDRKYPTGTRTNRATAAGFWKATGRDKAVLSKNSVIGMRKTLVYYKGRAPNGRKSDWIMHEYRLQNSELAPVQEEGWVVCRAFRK
Summary of the method: as §1

Sequence	binding signal [1] [E-score]	binding signal [2] [E-score]	binding signal [3] [E-score]	binding signal [4] [E-score]	binding signal [5] [E-score]	binding signal [6] [E-score]	binding signal [7] [E-score]	binding signal [8] [E-score]	binding signal [9] [E-score]	binding signal [10] [E-score]	binding signal [11] [E-score]
ACGCAATG	0.452	0.32	0.21	0.162	0.456	0.35	0.359	0.0941	0.437	0.314	0.311
ACGTAAAC	0.397	0.427	0.355	0.321	0.43	0.368	0.317		0.404	0.402	0.266
ATACGTTA	0.443	0.074	0.139	0.273	0.451	0.169	0.214		0.433	0.274	0.146
AGACGTAA	0.425	0.453	0.389	0.437	0.424	0.456	0.282	0.139	0.408	0.42	0.42
ATACGGAA	0.33	0.436	0.394	0.332	0.399	0.372	0.223	0.0989	0.219	0.371	0.38
GTTACGCA	0.338	0.301	0.189	0.2	0.363	0.263	0.219		0.422	0.317	0.215
CTACGCAA	0.427	0.316	0.207	0.267	0.447	0.196	0.364	0.126	0.488	0.365	0.349
GCACGTAA	0.461	0.478	0.433	0.381	0.467	0.427	0.218	0.189	0.225	0.454	0.454
TACACGTA	0.382	0.286	0.361	0.322	0.411	0.386	0.198		0.251	0.375	0.406
ACGTTACC	0.458	0.263	0.197	0.195	0.467	0.218	0.331	0.384	0.462	0.249	0.176
AAATACGT	0.196	0.226	0.244	0.346	0.35	0.29	0.209	0.101	0.21	0.408	0.263
ACGGAACT	0.292	0.468	0.438	0.392	0.277	0.452	0.159	0.109	0.178	0.417	0.445
GTGCCGTA	0.427	0.467	0.432	0.413	0.449	0.412	0.263	0.102	0.377	0.443	0.453
GACACGCA	0.43	0.358	0.275	0.304	0.455	0.283	0.0949	0.0711	0.242	0.208	0.318
AGCACGCA	0.435	0.333	0.281	0.31	0.453	0.282	0.222	0.0609	0.343	0.301	0.216
CACGACAC	0.321	0.41	0.372	0.338	0.355	0.343	0.134	0.0614	0.0543	0.299	0.348
CACGCCAA	0.443	0.185	0.159	0.16	0.451	0.114	0.3	0.0657	0.334	0.0966	0.114
CACGTTAC	0.467	0.241	0.293	0.287	0.476	0.221	0.328	0.0995	0.432	0.319	0.275
ACGGCACT	0.331	0.467	0.449	0.454	0.393	0.425	0.187	0.0691	0.174	0.402	0.453
AACACGTT	0.375	0.262	0.284	0.228	0.426	0.259	0.222	0.132	0.202	0.281	0.203
TACGGCAA	0.409	0.409	0.363	0.381	0.422	0.362	0.212	0.192	0.381	0.417	0.419
ACACGGCA	0.481	0.485	0.479	0.446	0.481	0.457	0.245	0.0652	0.148	0.463	0.481
CTCACGCA	0.416	0.359	0.211	0.0962	0.41	0.171	0.22	0.0698	0.286	0.194	0.193
ACGGCAAC	0.401	0.386	0.375	0.288	0.42	0.264	0.264		0.246	0.326	0.331
